A selection: hits, their analogues and other compounds. The true share with any hit is near 12%.
PI5P4K alpha inh: PI5P4K alpha (human) kinase inhibition; PI5P4Kalpha enzyme, ADP-Glo luminescence, 60 min; active compounds read low; max response, %; actives 1.2% (n = 330,000); AID 652105; active = max response of -50% or lower; inconclusive = between -30% and -50%; inactive = -30% or higher; also: value at the top dose of about 77 µM; % is scaled to controls: 0 for no effect and ±100 for the full control effect
Target sequence (P48426 whole entry, looked up): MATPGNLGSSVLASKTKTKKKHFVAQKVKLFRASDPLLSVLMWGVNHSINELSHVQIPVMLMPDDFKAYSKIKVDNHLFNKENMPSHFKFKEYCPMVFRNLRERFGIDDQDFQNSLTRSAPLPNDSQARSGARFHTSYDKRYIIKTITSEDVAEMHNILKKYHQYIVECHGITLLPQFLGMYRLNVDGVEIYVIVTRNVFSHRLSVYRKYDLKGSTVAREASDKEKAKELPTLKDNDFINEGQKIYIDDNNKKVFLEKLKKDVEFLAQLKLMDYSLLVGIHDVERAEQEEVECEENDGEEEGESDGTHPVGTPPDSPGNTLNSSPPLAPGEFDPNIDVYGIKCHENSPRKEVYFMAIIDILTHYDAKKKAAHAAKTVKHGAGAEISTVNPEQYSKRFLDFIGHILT
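ADP-Glo luminescence end-point read after a 60 min room-temperature kinase reaction of PI5P4Kalpha plus substrate, initiated with ATP at 5 microM final. Buffer: 0.038 M HEPES pH 7.4, EGTA, 0.1% CHAPS, 5% DMSO.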
JMJD2A Tudor: blocks the human JMJD2A Tudor domain; O75164; AlphaScreen JMJD2A-Tudor / H3K4me3 peptide binding; Potency, µM (top dose mostly 114 µM), for inactives: at the top dose activity change, negative = inhibition, actives largely listed as inhibitors; actives 4.4% (n = 390,000); AID 504339; also: potency is read from the fitted curve at half-maximal effect; % is scaled to controls: 0 for no effect and ±100 for the full control effect; nearly all actives have a fitted effect of over 50% in size
G9a inh: inhibitors of human histone lysine methyltransferase G9a | actives 8.8% (n = 350,000) | Potency, µM (top dose mostly 102 µM), inactives show top-dose activity, negative = inhibition, hits mostly inhibitors | G9a H3K9 monomethylation, AlphaScreen, 2 h; also: potency is read from the fitted curve at half-maximal effect; % is scaled to controls: 0 for no effect and ±100 for the full control effect; nearly all actives have a fitted effect of over 75% in size
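G9a (20 nM) was preincubated 15 min with compound, then reacted 2 h at room temperature with 500 nM biotin-H3K9 peptide and 20 µM SAM. Monomethyl-H3K9 detected by AlphaScreen using anti-H3K9me1 antibody.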
PLK1 PBD block: PLK1 (human) polo-box domain binding inhibition; Plk1 PBD binding of FITC phosphopeptide, fluorescence polarization; AID 720504; Potency, µM, inactives show max response, negative = inhibition, usual class: inhibitors; actives 2.8% (n = 360,000); P53350; also: potency is read from the fitted curve at half-maximal effect; series mostly up to about 57 µM; % is scaled to controls: 0 for no effect and ±100 for the full control effect; nearly all actives have a fitted effect of over 65% in size
BAZ2B block: blocks human BAZ2B; Q9UIF8; AlphaScreen BAZ2B-H3K14Ac peptide displacement; Potency, µM (top dose mostly 114 µM), for the others: top-dose activity change, negative = inhibition, actives largely listed as inhibitors; actives 4.4% (n = 360,000); also: potency is read from the fitted curve at half-maximal effect; % is scaled to controls: 0 for no effect and ±100 for the full control effect; nearly all actives have a fitted effect of over 60% in size
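BAZ2B (50 nM) with biotin-H3(5-23)K14Ac peptide (50 nM) in PBS pH 7.4, 0.01% Tween-20, preformed 30 min, then compound 30 min at room temperature; top concentration 110uM. AlphaScreen streptavidin donor/nickel chelate acceptor beads (10 ug/mL final), 20 min dark, signal read.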
HP1b binding inh: HP1-beta chromodomain-methylated histone interaction inhibition | AlphaScreen HP1-beta / biotin-H3K9me3 peptide binding | Potency, µM (top dose mostly 114 µM), inactives show at the highest dose activity change, negative = inhibition, actives largely listed as inhibitors | actives 0.56% (n = 390,000); also: potency is read from the fitted curve at half-maximal effect; nearly all actives have a fitted effect of over 70% in size
Target sequence (P83916 whole entry, looked up): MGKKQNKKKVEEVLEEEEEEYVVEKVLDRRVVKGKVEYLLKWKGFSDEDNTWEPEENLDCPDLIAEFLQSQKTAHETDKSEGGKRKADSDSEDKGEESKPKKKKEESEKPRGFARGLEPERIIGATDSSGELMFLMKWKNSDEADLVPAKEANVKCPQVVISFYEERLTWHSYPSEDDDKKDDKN
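AlphaScreen: HP1-beta (50 nM) preformed 30 min with biotin-H3(1-18)K9me3 peptide (50 nM) in PBS pH 7.4, 0.01% Tween-20. Compound added for 30 min at RT, then streptavidin donor/nickel chelate acceptor beads (10 ug/mL) for 30 min.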
Active calls of the source: *; ? = inconclusive; nt = no result given; ! = a repeat was not active; [ ] = dose if it differs, or a comment. Unless noted, calls follow the shape of the dose curve; as a rule, active = well fitted curve in the direction sought with a large enough effect; inconclusive = small, poorly fitted or top-dose-only effect, or another doubt; inactive = no such curve, though single readings can be large; an effect the other way counts as inactive or inconclusive.

SMILES	PI5P4K alpha inh	JMJD2A Tudor	G9a inh	PLK1 PBD block	BAZ2B block	HP1b binding inh
O=c1c2ccccc2nc(/C=C\c2cccc(Br)c2)n1-c1ccc(O)cc1	nt	-21%	22%[59 µM]	nt	-1%	30%
COc1ccc(S(=O)(=O)Nc2ccccc2OC)cc1N=Nc1c(O)[nH]c(=S)[nH]c1=O	-16	?	nt	-9%	nt	?
O=[N+]([O-])/C=C1\NCCN1Cc1ccc(Cl)nc1	-8	-12%	50µM*!	?	5%	-25%
Cc1ccccc1N1CCN(Cc2ccc3c(c2)OCO3)CC1	1	5.6µM*	7.9µM*	-8%	?	4%
N#CC1=C(N)Oc2n[nH]c(-c3ccccc3)c2C1c1cccc(OC(=O)N2CCOCC2)c1 (stereo unspecified)	-10	-26%	?	-16%	-34%	18%
N[C@H](Cn1ccc(=O)c(O)c1)C(=O)O	nt	nt	18%[21.5 µM]	nt	nt	nt
CCOC(=O)c1cc(C)sc1/N=C/C1C(=O)NC(=S)NC1=O	?	?	40µM*	5.3µM*	-33%	-16%
[O-]/[N+](=C/c1cccnc1)c1ccc(Br)cc1	1	-28%	?	11µM*	?	-3%
Cc1ccc(C)c(CN2C(=O)c3ccccc3Sc3ccc(C(=O)N4CCC5(CC4)OCCO5)cc32)c1	nt	-27%	-5%[59 µM]	nt	-24%	1%
CCOC(=O)[C@]12Cc3cc(Cl)ccc3[C@H]1N(CC(=O)OC)C(=O)c1ccccc12	-1	nt	nt	4.2µM*	nt	nt
NCCCNCCCCNCCCNC(=O)Cc1ccc(O)cc1	nt	nt	7%[12.7 µM]	nt	nt	nt
C=CCn1c(O)c(C(C)=Nc2ccc3c(c2)CCC3)c(=O)[nH]c1=O	-14	-8%	-15%	-3%	-16%	5%
O=C(NCc1ccco1)C(c1ccco1)N(C(=O)Cn1nnc2ccccc21)c1ccc2c(c1)CCC2 (stereo unspecified)	1	?	nt	-3%	nt	?
O=C(N/N=C/c1c(O)n(C2CCCCC2)c(=S)[nH]c1=O)c1ccccc1O	?	7%	75%[59 µM]	?	79µM*	45%
CCCCC(=O)N/N=C/c1c(O)n(CCCC)c(=S)[nH]c1=O	-18	-26%	20%	-1%	71µM*	19%
Cn1c(=O)oc2cc(S(=O)(=O)N3CCCC(C(=O)N4CCN(c5cccc(Cl)c5)CC4)C3)ccc21 (stereo unspecified)	nt	-15%	?	nt	-12%	27%
COC[C@H]([C@@H](O)[C@@H](O)C(=O)NCC[C@@H](C)c1nc(/C=C/C[C@H]2OC3(C[C@H](O)[C@H]2C)OC([C@@H](C[C@@H](O)[C@@H](C)[C@@H](O)[C@@H](C)/C=C(C)/C(C)=C/C=C/C(C)=C\C#N)OC)[C@@H](OP(=O)(O)O)C3(C)C)co1)N(C)C (stereo partly specified)	nt	nt	27%[59 µM]	nt	nt	nt
c1ccc(C(c2ccccc2)N2CCN(c3ccc4ccccc4n3)CC2)cc1	-1	35%	9%	-1%	-5%	106%
CCN1CCN(C(=O)Cc2ccc(C)cc2)CC1	1	-6%	7%	-4%	-11%	27%
NCCCCC(NC(CCc1ccccc1)C(=O)O)C(=O)N1CCCC1C(=O)O (stereo unspecified)	nt	nt	-46%[2.33 µM]	nt	nt	nt
COc1ccccc1OCC#CCN1CCCC(C)C1 (stereo unspecified)	1	11µM*	nt	-1%	25µM*	?
COC1C(OC(=O)c2ccc(C)[nH]2)C(O)C(Oc2ccc3c(O)c(NC(=O)c4ccc(O)c(CC=C(C)C)c4)c(=O)oc3c2Cl)OC1(C)C (stereo unspecified)	?	50µM*	nt	-6%	?	?
CCc1ccc(-n2nc(C)c3c(C(=O)NCCc4ccc(OC)c(OC)c4)cc(C)nc32)cc1	nt	6%	5%[59 µM]	nt	19%[57.1 µM]	47%
COc1ccc(CCn2c(O)c(C=Nc3ccc(NC(C)=O)cc3)c(=O)[nH]c2=O)cc1OC	-3	-10%	-41%	17%	?	48%
c1ccc2nc(N3CCNCC3)ccc2c1	-1	-12%	11µM*!	-15%	0%	26%
SMILES	PI5P4K alpha inh	JMJD2A Tudor	G9a inh	PLK1 PBD block	BAZ2B block	HP1b binding inh
O=C(Nc1ccc(Br)cc1)c1cc(Br)cc(Br)c1O	nt	nt	3%[59 µM]	nt	nt	nt
Cc1cccc(OCC(=O)N2CCN(Cc3ccc4c(c3)OCO4)CC2)c1	9	?	10µM*	-9%	50µM*	?
CN1CCc2nc(SCC(=O)OC(C)(C)C)c(C#N)cc2C1	-17	1%	50µM*	-30%	-17%	27%
COC1=CC(=O)O[C@@H](/C=C\c2ccccc2)C1	nt	nt	29%[21.5 µM]	nt	nt	nt
COc1ccc(CN2CCN(C(=O)Cc3ccccc3)CC2)cc1OC	-9	nt	nt	-8%	nt	nt
COc1ccccc1OCC#CCN1CCOCC1	6	?	4µM*	-2%	28µM*	71µM*
Cc1ccccc1CN1CCc2nc(N3CCN(c4ccccn4)CC3)ncc2C1	nt	89µM*	-3%[12.7 µM]	nt	?	20%
CSc1ncc(/C=C2/C(=O)NC(=O)N(c3ccc(C)cc3)C2=O)cn1	?	-18%	10µM*	9.5µM*	-38%	-5%
COC(=O)c1c(C)n(Cc2ccc3c(c2)OCO3)c2ccc(O)cc12	nt	?	35µM*	1%	?	-16%
CC(C)COP(=O)(c1ccc(N(C)C)cc1)C(Nc1ccccc1)c1ccccc1 (stereo unspecified)	6	-35%[57.1 µM]	?	-8%	?	48%
CCOC(=O)c1c(/N=C/C2C(=O)NC(=S)NC2=O)sc(C)c1C	nt	nt	35µM*	nt	-10%	nt
CCCCn1c(O)c(C(C)=Nc2c(C)n(C)n(-c3ccccc3)c2=O)c(=O)[nH]c1=O	-1	-3%	-3%	-3%	4%	23%
Clc1ccc(C(Cn2ccnc2)OCc2csc3c(Cl)cccc23)c(Cl)c1 (stereo unspecified)	-5	28µM*	13µM*	2%	10µM*	7%
O=c1cc(-c2ccc(O)c(O)c2)oc2cc(O)cc(O)c12	-95*	45µM*	10µM*	-6%	79µM*	-15%
O=[N+]([O-])c1ccccc1CNCCc1c[nH]c2ccccc12	-2	22µM*	nt	-14%	50µM*	?
C=CCNc1nnc(Sc2ncccc2[N+](=O)[O-])s1	-11	2%	3%	-5%	?	20%
CCCCC/C=C\C/C=C\C/C=C\C/C=C\CCCC(=O)N[C@H](C)CO	nt	nt	1%[59 µM]	nt	nt	nt
CN1C(=O)C(Cc2ccc(OCc3ccccc3)cc2)C(=O)N(C)C1=O	-6	-12%	79µM*	-14%	-20%	46%
N#Cc1ccccc1NC(=O)c1cccn(Cc2ccccc2)c1=O	nt	6%	1%[59 µM]	nt	2%	33%
CCCN(CCC)[C@@H]1CCc2c(OC)cccc2[C@@H]1C	nt	nt	15%[59 µM]	nt	nt	nt

Bioassay records from PubChem.
